The campaign covered roughly 53,000 sequences. About 3,700 (7%) were called active.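 Rule for the calls: active = gene knockdowns whose robust z-score for IL-1 alpha signal is at least 2 or at most -2, so actives lie on both sides; inactive = the rest.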 Shown is part of a subset that was picked to be rich in actives.
assay: Components of the Cytosolic LPS Sensing Pathway: Gene Identification via Genome-wide siRNA Screen; conditions: RAW264.7 macrophages, IL-1a HTRF, actives lie on both sides, screened at 100 nM (by protocol), cells primed 5 h with Pam3CSK4 first;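 note: robust z of the log signal after scaling to non-targeting control siRNA wells of the plate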
Outline: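 Cells (RAW264.7, 1×10^4 per well) were transfected with siRNA at 100 nM and cultured 48h at 37 degrees C. Pam3CSK4 was added for 5 hours; LipidA transfection followed for 24 hour. IL-1a was then measured by HTRF.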

Sequence | z-score
GGAUAGCAAAUUCAUCACATT against Ptprg | -0.214 (inactive)
GGCUCUGAUGUUUCUAAAATT against Hdac10 | 1.29 (inactive)
GGAACGAACUCAUUAAAACTT against Abhd3 | -0.736 (inactive)
GGCAUUGAGAAGUUUGAAGTT against Fmo9 | -1.07 (inactive)
CCAUUGACUUACUUCUAAGTT against Gimap6 | 0.58 (inactive)
CCGUUGUAUAUACCAGUAUTT against Syt1 | 0.218 (inactive)
GUCCUGGAAGAAAUGAGAATT against Ifna4 | 0.781 (inactive)
GCAGGCUCUGCAUGAAGCATT against Alpl | -0.213 (inactive)
GCUGGAACUUAGUGUUCAGTT against Kat6b | 1.45 (inactive)
GGACAAACAGGGAGAAAGATT against Mogat2 | -0.091 (inactive)
GGGCUGUUAUUUCAAGAAATT against Galnt13 | -0.173 (inactive)
GCCAGAUCCCUGGAAUGUATT against Ece2 | -0.632 (inactive)
GGUUUCACAUUCAUCAACUTT against Ccdc14 | -1.02 (inactive)
GGAGAAGAGAUCCCUGAACTT against Neurod2 | -0.491 (inactive)
GGAAAGCUCAAUUGGUUCGTT against Nup85 | -2.27 (active)
GGUCCUGAAUUUCAUCCUUTT against B4galnt2 | 0.459 (inactive)
GGAGCUCUGGGACAAAUUCTT against Tbx20 | 1.34 (inactive)
GCAAAAUGGUUCCUUUGGATT against Sec24c | -0.396 (inactive)
GGGAGAUUGGAAACAAAAATT against Hsd3b4 | -0.935 (inactive)
GGAGCUCUUUGACUUCUUGTT against Uqcrh | 0.359 (inactive)
GGAGAUUCUGUGCAAUGCATT against Dnajc12 | -0.0758 (inactive)
GGCUCAUUUGCUGAGUGUGTT against Fscn2 | 1.68 (inactive)

Sequence | z-score
CCCUAAGAGAGCCUAAAACTT against Serpina3c | -1.12 (inactive)
GCUCUGUUGUGGAUGCAAUTT against Lonrf2 | 0.859 (inactive)
CGGUCCAGGAAGAAUGUUUTT against Bckdhb | -0.781 (inactive)
GGGUCACCCAUUAUUUUAUTT against Phyhip | -0.899 (inactive)
AAGAGCCAUUAAUCGAGAATT against Cklf | -0.0691 (inactive)
CCGUUUACCAACCAAGAAUTT against Tnfrsf17 | 0.0608 (inactive)
GGUGGAGAACCAUAUCACATT against Abcg4 | 0.105 (inactive)
GGGCCAAUAGGAGUUCUUUTT against Tcf20 | 0.285 (inactive)
GGAUCAUGCAGACAUGCUGTT against Ggcx | -0.278 (inactive)
GGUGGUCACUAAGAAGUUCTT against Prps1l1 | 2.48 (active)
GCCUUUCAACUCACCAGCCTT against Zfp574 | 0.617 (inactive)
GGUCGACAGUUAAAAUGAUTT against Bpifc | -0.431 (inactive)
GGAUCAACAUGGUCUCCUCTT against Stambpl1 | -1.63 (inactive)
GGUAUACCACUAUUCUCACTT against Olfr649 | 0.705 (inactive)
GGAAUCUUCCAGAACUAAATT against Rufy1 | 0.912 (inactive)
GGCUCUAACAUGACAAUUUTT against Hyal1 | -0.251 (inactive)
GGAUGCUUACGGGAGACGATT against Tmem9 | -0.595 (inactive)
GGUGGAUUCUAUUAAAUGCTT against Gm14461 | 0.462 (inactive)
CCAUGAUUAAGGGUCUCUATT against Ldha | 0.111 (inactive)
GGUCUCAAUCAGAGUUACATT against Zfp324 | -0.936 (inactive)
GGAUCUAUAUCCAGUAGAGTT against Mief2 | 3.38 (active)
CCUCAUUCGAUACAUCUGUTT against Ints3 | 0.319 (inactive)

Sequence | z-score
CCAGAUGUCGGCAGAUAACTT against Pold4 | 0.446 (inactive)
GCCAAAUAAUCUGAAAGCCTT against Rpl28 | 0.309 (inactive)
GGACGGUGACCUGUAUGAUTT against Cpxm1 | -2.4 (active)
GCCACGGGUAUAUCUAUAGTT against Tigd4 | -0.296 (inactive)
CGACUGGAUACCAAAUUACTT against Mtrex | -1.21 (inactive)
GCAAGUCCAUUCUUUUUCATT against Tmprss11g | -0.643 (inactive)
GGCCCAAGAGAACAUCAAATT against Speer2 | -2.16 (active)
GGUAAAAUUGUCCAAGGAATT against Clec2i | -0.109 (inactive)
CCAUCAGGUUUAAGUCGUATT against Vps36 | -0.698 (inactive)
GGUUUGUCAGGUUCUAAAATT against Atf1 | 2.34 (active)
GGACUUUUCUGCUAUUUACTT against Kcnh2 | -0.471 (inactive)
GGAAUUCGAUGCAUUUGUATT against Il18rap | -0.34 (inactive)
GGAAGAGCCAGUGGUAUAATT against Ccdc171 | 0.164 (inactive)
GGUAGUGUCUAACUUCUGGTT against Zkscan17 | 2.13 (active)
CGUUUAAAGACUAGCAAGATT against Tab1 | 0.0468 (inactive)
GCCGUACGAAAAAUAAGCATT against Rps7 | -0.402 (inactive)
GGGACAGAUACAGUUCAUGTT against Zan | -0.114 (inactive)
CCAAGAUUGACAUCAUCCGTT against Pkn1 | -0.595 (inactive)
GCAUGUACCCUCUUUGUAGTT against Gjb6 | -0.954 (inactive)
GGAUUACAAGACCAUAGAUTT against Clec2g | -0.75 (inactive)
GGGUCAGAGUUUUUCCAUCTT against Otog | 2.72 (active)
GGGCUACUAUUCAUUGAUCTT against 4930550L24Rik | 1.94 (inactive)

Sequence | z-score
GGACCAAGGAGCAUUGAAATT against Fkbp7 | 1.06 (inactive)
GGAGAAUAUUCUCUGUGGATT against Rab11fip5 | -2.71 (active)
GGGCUUGAAAUUGAAAUGUTT against Ccl9 | -1.09 (inactive)
CCCUUUCCUAUGCAUUUGCTT against Olfr851 | 0.97 (inactive)
GCAGAAAGCACACUCCUACTT against Psors1c2 | -2.02 (active)
GGGCUUCUUUGCCACACUUTT against Rho | 0.761 (inactive)
GGUGAUGAUGUCAUACAAATT against Cav1 | 3.12 (active)
GCCCACGUUUUAAGUCUACTT against Ap1s3 | 3.69 (active)
GCAUAAGCGAAGAAGAAGUTT against Clk2 | 0.0795 (inactive)
GCGAACUCGGGAAACAACUTT against Rnf4 | -0.0525 (inactive)
GCAUAAGGACCCUUUGUCATT against Rasl10b | -1.27 (inactive)
GGGACAUGGUCAUCACUAGTT against Clvs2 | -1.71 (inactive)
GGGAUUUCGAGAGACUAGCTT against Dock9 | -0.487 (inactive)
CGUGUCAGAACUCGAUCUUTT against Tbcel | -0.549 (inactive)
CCAAAAAAUCCUAUACUCUTT against Cdh8 | 1.42 (inactive)
GCUUAAACCGCCUAUGUUCTT against Spcs1 | 0.782 (inactive)
GGCAGUAAGAACUACUAAATT against Ric1 | 2.65 (active)
GGUGACCAGCUCCAUUUCUTT against Ccn5 | 2.61 (active)
CCAACUAAUCCCAUAUUCCTT against Tmem43 | 0.0511 (inactive)
GGGAAAUCUAUUUUUGUGATT against Mob3c | -1.77 (inactive)
GCAGUUGGCAGGCUAAAAATT against Mff | 1.98 (inactive)
GGUUCUGACAGACAAAAUUTT against Luc7l3 | -0.379 (inactive)

Sequence | z-score
GGAUAAUUCACAGUUCAAATT against Tlk1 | 1.14 (inactive)
GGCUUAUAUCUGAUUGAUGTT against Rom1 | -1.17 (inactive)
GGUCAAUUGUCCAUAUGACTT against Tox3 | -2.24 (active)
GCAAGAUUGGAAUGCUCCATT against 3830403N18Rik | 0.309 (inactive)
GGUCCAGGUCUGAAUCUAGTT against Tra2b | 2.48 (active)
CCCUCAUUUACUCUAGUAATT against Defb12 | 0.714 (inactive)
GGUAGAUUAUAGCAAAAUGTT against Ik | -2.23 (active)
GGAUGGACUUCGUCAUGAATT against Cplx2 | 0.55 (inactive)
GCUAAAGAAAAGUGGAGACTT against Pbdc1 | 0.165 (inactive)
CGUGGAUAAAGAUAACCCGTT against Znrd2 | -0.117 (inactive)
GCUAGUGCGCAUGUUUCUCTT against Rasgrp2 | 0.621 (inactive)
GGGAAUUCUCCUGUUUGCUTT against Plp2 | -2.22 (active)
GGAGUUUUCAUGCCUACAATT against Odam | 2.58 (active)
CCUAGAUUCUGAAUUCGAATT against Pdzd8 | -1.09 (inactive)
GGAGAGUAUCUGAAGUUUCTT against Jak2 | 1.8 (inactive)
GCUGGUAGCAUUCUUAUCCTT against Xylt2 | 0.529 (inactive)
CCCAGAAUUAAACAUAGCUTT against Rrh | 0.0181 (inactive)
GGUGAAAACGUGGUUCCAGTT against Bsx | -0.0072 (inactive)
GGUAUAUCGCCUAAUCACUTT against Chd6 | -0.885 (inactive)
